Experimental data from PubChem BioAssay.

What follows are molecules tested against Follistatin (Homo sapiens) (UniProt P19883) (assay: follistatin binders on small-molecule microarrays, primary screen, biochemical, small-molecule microarray, 635/667 nm fluorescence (AID 1132)). Details: FST binding, 635 nm fluorescence, higher = more signal.
Chain of Follistatin (Homo sapiens) (P19883 whole entry, looked up): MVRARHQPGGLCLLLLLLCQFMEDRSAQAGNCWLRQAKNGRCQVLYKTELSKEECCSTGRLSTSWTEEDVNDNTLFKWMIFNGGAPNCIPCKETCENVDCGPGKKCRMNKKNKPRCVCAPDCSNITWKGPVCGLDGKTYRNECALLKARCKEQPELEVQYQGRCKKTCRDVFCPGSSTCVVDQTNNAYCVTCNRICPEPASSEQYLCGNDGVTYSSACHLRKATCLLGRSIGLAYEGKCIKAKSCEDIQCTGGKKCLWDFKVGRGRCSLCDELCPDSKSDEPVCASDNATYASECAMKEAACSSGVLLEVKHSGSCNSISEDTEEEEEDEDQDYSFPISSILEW

| Structure (SMILES) | composite z-score |
| --- | --- |
| O=C1[C@H]2[C@H]3[C@H](O)[C@H](O)CC(=NOC[C@@H](O)COCc4ccco4)[C@@H]3CC[C@H]2C(=O)N1C1CCCCC1 | 1.22 |
| CC(CCC(=O)OC[C@H]1O[C@H](C#Cc2ccccc2)C=C[C@@H]1Oc1ccc(C)cc1)=NO[C@H](C)c1cn([C@@H]2COC[C@H]2O)nn1 | 0.273 |
| C[C@H]1CC[C@H]2C(=O)N[C@H](Cc3ccccc3)C(=O)N2[C@@H]1c1ccccc1 | 0.187 |
| CC(=O)OC[C@H]1O[C@H](CC=NO[C@H](C)c2cn([C@@H]3COC[C@H]3O)nn2)C=C[C@@H]1OC(C)=O | 0.356 |
| O=C1CCCC=C1C(O)COCc1ccccc1 (stereo not drawn) | 0.124 |
| COc1ccc(COC(=O)NN=C2C[C@@H](O)[C@@H](O)[C@@H]3[C@@H]4C(=O)N(C5CCCCC5)C(=O)[C@@H]4CC[C@@H]23)cc1 | -0.148 |
| COC(=O)CC=C[C@@H](C)[C@@H](C=NOC[C@@H](O)COCc1ccco1)OC | 1.15 |
| O=C1[C@H]2[C@H]3[C@H](O)[C@H](O)CC(=NO[C@@H]4O[C@H](CO)[C@@H](O)[C@H](O)[C@H]4O)[C@@H]3CC[C@H]2C(=O)N1C[C@@H]1CCCO1 | 0.396 |
| O=C1[C@H]2[C@H]3[C@H](O)[C@H](O)CC(=NOC[C@@H](O)COCc4ccco4)[C@@H]3CC[C@H]2C(=O)N1Cc1ccccc1 | 1.37 |
| CCOC(=O)[C@H](Cc1ccccc1)NC(=O)CCC1CC(OC(=O)NCCc2ccc(F)cc2)CC2(CCCC(COC(=O)NCc3cccc(C(F)(F)F)c3)O2)O1 (stereo partly drawn) | 0.787 |
| O=C1C=C[C@@H](O)[C@@H]2[C@@H]3C(=O)N(C4CCCCC4)C(=O)[C@@H]3CC[C@@H]12 | 1.21 |
| CCN1C(=O)[C@H]2[C@@H]3C(=CC[C@H]2C1=O)C(=O)[C@H]1O[C@H]1[C@H]3O | 1.21 |
| CCOC(=O)[C@H](Cc1ccccc1)NC(=O)CCC1CC(OC(=O)NCc2ccc3c(c2)OCO3)CC2(CCCC(COC(=O)NCCOc3ccccc3)O2)O1 (stereo partly drawn) | 0.875 |
| CCN1C(=O)[C@H]2[C@H]3[C@H](O)[C@H](O)CC(=NO[C@H](C)c4cn([C@H](CO)Cc5ccccc5)nn4)[C@@H]3CC[C@H]2C1=O | 0.758 |
| COC(OC)[C@@H](C)[C@H](OC)[C@@H](C)[C@H](OC)c1ccccc1 | 0.144 |
| CO[C@@H]1COC(=O)[C@H](CCSC)NC(=O)CC=C[C@@H](C)COC(=O)[C@@H]2CCCN2C(=O)CC=C[C@H]1C | 0.779 |
| CC(C)=NO[C@H](C)c1cn([C@@H]2COC[C@H]2O)nn1 | 0.349 |
| CC(C)=NOC(C)CN1CCCc2nc(C)c(C)cc21 (stereo not drawn) | 0.724 |
| CC#CCOCCC=C1c2ccccc2[C@@H](OC)[C@@H]1C | 0.331 |
| O=C1[C@H]2[C@H]3[C@H](O)[C@H](O)CC(=NO[C@@H]4O[C@H](CO)[C@@H](O)[C@H](O)[C@H]4O)[C@H]3CC[C@H]2C(=O)N1C[C@@H]1CCCO1 | -0.438 |
| O=C1C[C@H](c2ccccc2)[C@H](c2ccc(Br)cc2)O1 | -0.126 |
| CO[C@H]1COC(=O)CC=C[C@@H](C)COC(=O)[C@H]2CCCN2C(=O)CC=C[C@H]1C | 1.46 |
| O=C(NN=C1C[C@@H](O)[C@@H](O)[C@@H]2[C@@H]3C(=O)N(Cc4ccccc4)C(=O)[C@@H]3CC[C@H]12)OCc1ccccc1 | 0.387 |
